Sampled rows, rich in hits. Any-hit rate of the full collection: about 5.3%.
IMPase Li cell: qHTS Assay for Identifying the Cell-Membrane Permeable IMPase Inhibitors: Potentiation with Lithium | CHO-M1 cells, IP1 TR-FRET (IP-One), carbachol + lithium | Potency, µM (titrated, usually from 59.4 µM), for inactives: at the highest dose activity, negative = IMPase inhibition, usual class: inhibitors | actives 0.35% (n = 210,000);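 also: IP1 builds up when IMPase is blocked and the TR-FRET signal falls; potency is read from the fitted curve at half-maximal effect; plate controls were basal vehicle for no effect and high inhibitor control for full effect; nearly all actives have a fitted effect of over 50% in size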
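Test compounds were applied to CHO-M1 cells previously cultured for 16–30 h at 2000 per well. A small lithium amount accompanied them; after 30 min at 37C, IP1 was quantified by TR-FRET.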
PNC inhibitor: High Content Assay for Compounds that inhibit the Assembly of the Perinucleolar Compartment; actives 3.1% (n = 140,000); activity change (PNC), negative = inhibition, % at 10 µM; AID 2417, 2010; PC3M PTB-GFP, PNC prevalence imaging, 16 h; active compounds read low;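 active = readout at or below -70, meaning at least 70% loss of cells showing the perinucleolar compartment, a nuclear body marking cancer cells; inconclusive = readout between -30 and a set limit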;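 also: plate controls were DMSO wells for no effect and camptothecin positive control wells for full effect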
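Compounds are pinned in duplicate onto adhered PC3M cells stably expressing GFP-tagged PTB and incubated 16 h at 37 C. Cells are then fixed, nuclei stained with Hoechst, and PNC-positive cells counted.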
IMPase cell inh: qHTS Assay for Identifying the Cell-Membrane Permeable IMPase Inhibitors; Inositol monophosphatase 1 (Rattus norvegicus), P97697; CHO-M1 cells, IP1 accumulation, HTRF TR-FRET ratio; inhibition (IP1 accumulation), % at 46.1 µM; 120,000 tested, under 10 active; AID 901, 2007; active = well fitted curve in the direction sought with a large enough effect in the signal ratio, not every such curve was filed as active; inconclusive = small, poorly fitted or top-dose-only effect, or a change in a side signal; inactive = no such curve, though single readings can be large or run the other way; the % refers to the signal ratio;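 also: cells stimulated with carbachol in lithium chloride buffer; plate controls were DMSO basal wells for no effect and reference inhibitor wells for full effect; higher means more IMPase inhibition seen as more IP1 and lower FRET ratio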
Target sequence (P97697 whole entry, looked up): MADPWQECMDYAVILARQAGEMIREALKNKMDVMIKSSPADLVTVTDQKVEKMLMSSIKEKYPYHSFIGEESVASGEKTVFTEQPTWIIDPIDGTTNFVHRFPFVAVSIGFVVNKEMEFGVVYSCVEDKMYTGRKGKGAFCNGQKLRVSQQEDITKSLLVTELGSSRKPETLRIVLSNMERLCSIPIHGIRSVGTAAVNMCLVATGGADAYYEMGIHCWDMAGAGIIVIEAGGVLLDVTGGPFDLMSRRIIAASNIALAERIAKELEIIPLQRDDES
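Cellular IMPase inhibition is scored as a rise in cytosolic IP1, detected by competitive TR-FRET between d2-labelled IP1 and a europium anti-IP1 antibody. M1-expressing CHO cells were stimulated with carbachol for 30 min at 37C, with lithium (50 mM LiCl) present in the buffer.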
15-hLO-2 inh: qHTS Assay for Inhibitors of 15-hLO-2 (15-human lipoxygenase 2). purified 15hLO-2, xylenol orange hydroperoxide absorbance. actives 0.56% (n = 110,000). Potency, µM (series often up to 57.1 µM), without a hit: at the top dose activity change, negative = inhibition, usual class: inhibitors; also: potency is read from the fitted curve at half-maximal effect; nearly all actives have a fitted effect of over 60% in size
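Purified human 15hLO-2 (50 nM final) preincubated with compounds 15 min at room temperature in 25 mM Hepes pH 7.5, 0.01% Triton X-100, then 45 uM arachidonic acid added for 90 min; hydroperoxide detected via ferrous/xylenol orange, 573/405 nm absorbance ratio.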
HPGD block: qHTS Assay for Inhibitors of HPGD (15-Hydroxyprostaglandin Dehydrogenase) | 15-hydroxyprostaglandin dehydrogenase [NAD(+)] (Homo sapiens), P15428 | purified HPGD, NADH fluorescence kinetic, PGE2 substrate | Potency, µM, for the others: top-dose activity change, negative = inhibition, most hits filed as inhibitors | actives 4.3% (n = 150,000); active = well fitted inhibition curve with a large enough effect, not every such curve was filed as active; inconclusive = small, poorly fitted or top-dose-only effect, or another doubt; inactive = no such curve, though single readings can be large or run the other way; also: potency is read from the fitted curve at half-maximal effect
Target sequence (P15428 whole entry, looked up): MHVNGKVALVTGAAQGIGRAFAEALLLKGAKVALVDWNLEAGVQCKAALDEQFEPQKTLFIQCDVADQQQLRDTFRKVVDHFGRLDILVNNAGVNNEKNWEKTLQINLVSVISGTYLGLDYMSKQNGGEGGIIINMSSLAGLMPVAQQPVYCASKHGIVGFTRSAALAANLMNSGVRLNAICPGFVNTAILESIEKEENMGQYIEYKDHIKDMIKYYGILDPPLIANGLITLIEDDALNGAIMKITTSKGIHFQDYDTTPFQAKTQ
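20 nM HPGD preincubated 15 min at room temperature with compound in 50 mM Tris-HCl pH 8, 0.01% Tween 20. Started with 1 mM NAD+ and 30 uM prostaglandin E2; NADH fluorescence (360/450 nm) read 5 times over 30-s intervals, last minus first.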
12-hLO inh: qHTS Assay for Inhibitors of 12-hLO (12-human lipoxygenase). Polyunsaturated fatty acid lipoxygenase ALOX12 (Homo sapiens), P18054. Potency, µM (highest dose often 57.1 µM), inactives show at the highest dose activity change, negative = inhibition, usual class: inhibitors. purified 12-hLO, xylenol orange hydroperoxide absorbance. actives 0.12% (n = 150,000); also: potency is read from the fitted curve at half-maximal effect; nearly all actives have a fitted effect of over 55% in size
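Purified human 12hLO (150 nM), preincubated 15 min with compound, then 40 uM arachidonic acid for 30 min, room temperature, Hepes pH 7.0 with 0.01% Triton X-100. Hydroperoxide detected by ferrous iron/xylenol orange; 573/405 nm absorbance ratio gives reaction progress.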
An asterisk follows results filed as active; u = inconclusive; x = no result shown; [ ] = dose if it differs, or a comment. Unless noted, calls follow the shape of the dose curve; as a rule, active = well fitted curve in the direction sought with a large enough effect; inconclusive = small, poorly fitted or top-dose-only effect, or another doubt; inactive = no such curve, though single readings can be large; an effect the other way counts as inactive or inconclusive. Unless noted, % is scaled to controls: 0 for no effect and ±100 for the full control effect.

SMILES | IMPase Li cell | PNC inhibitor | IMPase cell inh | 15-hLO-2 inh | HPGD block | 12-hLO inh
CC(C)(C)C(=O)Nc1ccccc1C(=O)Nc1ccncc1 | -4% | -100* | -12 | x | -17% | -2%
Cc1c(C(=O)NCc2ccc3c(c2)cc(C)n3C)cccc1[N+](=O)[O-] | -6% | 50 | x | x | 1.8µM* | -1%
CCc1ccc(N2CSC3=C(C#N)C(c4cccs4)CC(=O)N3C2)cc1 (configuration not stated) | -14%[38.3 µM] | -20 | -28 | 20µM* | 13µM* | u
O=C(CSc1ccc2ccccc2c1)Nc1ncccn1 | x | -18 | -21 | x | x | 4%
CCNC(=O)Nc1ccc(OC)cc1OC | 4% | x | x | x | x | x
CCOC(=O)C1CCCN(C(=O)c2ccc(CNc3c(N4CCC(C)CC4)c(=O)c3=O)cc2)C1 (configuration not stated) | 26%[38.3 µM] | 9 | -6 | -7% | 10µM* | -12%
CNC(=S)Nc1cccc(S(=O)(=O)NC2=NCCC2)c1 | -6% | x | x | x | x | x
COC(=O)c1c(C)[nH]c(O)c1C=Nc1ccc(Oc2ccccc2)cc1 | 17% | x | x | x | x | x
COc1cccc(C(=O)Nc2ccc(NC(=O)C(C)(C)C)cn2)c1 | 20%[38.3 µM] | -84* | -8 | 5% | -5% | -1%
COc1cccc(C(=O)N2CCCc3ccccc32)c1 | 2%[38.3 µM] | -85* | -3 | -1% | -8% | -3%
Cn1c(=O)cc(SCC(=O)NCCCN2CCOCC2)c2ccccc21 | x | -9 | -6 | -1% | x | -4%
CN1CCN(NC(=O)CN2C(=O)/C(=C/c3c(Cl)cccc3Cl)SC2=S)CC1 | 10%[38.3 µM] | 7 | 3 | -4% | -19% | -2%
CCNC(=O)c1sc(=S)n(CC)c1N | 1%[38.3 µM] | 32 | -2 | -9% | 18µM* | -3%
COc1cccc(CC2(CO)CCCN(Cc3cc4ccccc4[nH]3)C2)c1 (configuration not stated) | 5% | x | x | x | x | x
COC(=O)Nc1ccc(S(=O)(=O)Nc2ccc(C)cc2)cc1 | 17%[38.3 µM] | 2 | -7 | 5% | -4% | -4%
CCC(=O)n1nc(-c2ccco2)nc1SCc1ccccc1 | -1%[38.3 µM] | u | 1 | -6% | 13µM* | 6%
CC1=NN(c2ccc(F)cc2)C(=O)C1C(c1cccc(O)c1)c1c(C)[nH]n(-c2ccc(F)cc2)c1=O (configuration not stated) | -25%[38.3 µM] | 4 | 8 | u | 18µM* | -2%
Cc1cc(NC(=O)c2ccccc2)nc2c1c(=O)oc1ccccc12 | 0% | x | x | x | x | x
Cc1ccc(S(=O)(=O)N(C(=O)c2ccncc2)c2ccc(OC(=O)c3ccncc3)cc2)c(C)c1 | -2% | -14 | x | x | 28µM* | 0%
CC(C)NC(=O)N1CC[C@@]2(CCCN(C(=O)Oc3ccccc3)C2)C1 | 4% | x | x | 2% | -1% | 1%
CN(C)/C=C/C(=O)c1ccc(Cl)cc1 | -3%[38.3 µM] | -12 | 1 | 2% | 18µM* | u
COc1cc2c(cc1OC)C(c1ccc(-c3cc(Cl)ccc3Cl)o1)=NCC2 | 24%[38.3 µM] | u | 12 | u | 16µM* | -4%
Cc1ccc(S(=O)(=O)n2nc(C)cc2C)cc1 | 18%[38.3 µM] | 35 | 0 | -2% | -5% | -1%
CCOC(=O)c1cc2c(nc1N)CC(C)(C)OC2 | 0% | 4 | -9 | x | u | 2%
CC(=O)N1CCc2c(sc3c2c(=O)n(-c2ccccc2)c(=O)n3Cc2ccccc2Cl)C1 | 6% | -114* | x | x | -8% | -1%
SMILES | IMPase Li cell | PNC inhibitor | IMPase cell inh | 15-hLO-2 inh | HPGD block | 12-hLO inh
C=CC(=O)CC | 2% | x | x | 6% | -2% | 1%
CCOc1ccc(NC(=S)NC(C)c2cccs2)cc1 (configuration not stated) | 9% | 35 | x | x | -17% | -13%
O=c1c(/C=N/O)c(Nc2ccccc2)nc2ccccn12 | 13%[38.3 µM] | 10 | 4 | -3% | 0.56µM* | -6%
CCOC(=O)c1c(-c2ccccc2)csc1NC(=O)/C(C#N)=C/c1ccc(O)c(OC)c1 | -4% | 10 | -2 | x | -22% | -6%
Cc1ccc(S(=O)(=O)Nc2nc3ccc(S(C)(=O)=O)cc3s2)cc1 | 11%[38.3 µM] | u | -6 | -27% | 25µM* | -2%
O=C(/C=C/c1cccc(Cl)c1)NCCc1ccccc1 | 4% | -18 | -4 | x | 8.9µM* | -9%
N#C/C(=C/c1ccc(N2CCCCC2)o1)c1cccc(F)c1 | 30%[38.3 µM] | 22 | 0 | 10µM* | u | -25%
COc1ccc(-c2cc(C(F)F)n3ncc(C(=O)Nc4cccc(S(=O)(=O)N5CCOCC5)c4)c3n2)cc1 | 7% | x | x | x | x | x
COc1ccc(NC2=C(C(C)=O)C(c3ccc(OC)cc3)C(C(C)=O)C(C)(O)C2)cc1 (configuration not stated) | -2% | x | x | x | x | x
Cc1ccccc1N1C(=O)c2cccc3c(N(C)CCO)ccc(c23)C1=O | -1%[38.3 µM] | -80* | 6 | -7% | -19% | -5%
CC(C)CN(CC(C)C)C(=O)Nc1cccc([N+](=O)[O-])c1 | 12% | x | x | x | x | x
COC(=O)CCC(=O)Oc1ccc(OC(=O)CCC(=O)OC)cc1 | -9% | -113* | x | x | -15% | -2%
O=C(NCCCn1ccnc1)c1nn2c(C(F)(F)F)cc(-c3ccc(Br)cc3)nc2c1Cl | 6% | 33 | x | x | -6% | 1%
CCOc1ccc(-c2nn(-c3ccccc3)cc2/C=C2\SC(=S)N(C3CCS(=O)(=O)C3)C2=O)cc1 (configuration not stated) | 18%[38.3 µM] | -1 | 3 | -15% | -4% | 3%
O=C(CCCCCNC(=O)c1ccccc1)N/N=C/c1ccc(O)cc1O | 8% | u | -2 | x | 28µM* | -1%
NC(=O)c1ccc(NC(=O)CSc2nnc(-c3ccccn3)n2N)cc1 | -8% | x | x | x | x | x
COCCNc1ncnc2ccc(-c3c(C)noc3C)cc12 | -2% | x | x | 7% | x | x
CC(=O)Nc1nnc(SCC(=O)NCC2CCCO2)s1 (configuration not stated) | 17%[38.3 µM] | -100* | -4 | -1% | -17% | -5%
CN(Cc1cnn(C)c1)C(=O)c1sc2cccc(Cl)c2c1Cl | -15%[38.3 µM] | 10 | -12 | 8% | 28µM* | -7%

High-throughput results: PubChem, National Center for Advancing Translational Sciences (NCATS)
